Bioassay records as filed in PubChem BioAssay.
Sampled rows, rich in hits. Any-hit rate of the full collection: about 8.3%.
Giardia FBPA inh: Giardia lamblia aldolase inhibition; A8B2U2; purified Giardia FBPA; Potency, µM (doses to about 59.6 µM), most hits filed as inhibitors; hit rate 0.71% among 290,000; AID 2451; note: nearly all actives have a fitted effect of over 55% in size
Target sequence (A8B2U2 whole entry, looked up): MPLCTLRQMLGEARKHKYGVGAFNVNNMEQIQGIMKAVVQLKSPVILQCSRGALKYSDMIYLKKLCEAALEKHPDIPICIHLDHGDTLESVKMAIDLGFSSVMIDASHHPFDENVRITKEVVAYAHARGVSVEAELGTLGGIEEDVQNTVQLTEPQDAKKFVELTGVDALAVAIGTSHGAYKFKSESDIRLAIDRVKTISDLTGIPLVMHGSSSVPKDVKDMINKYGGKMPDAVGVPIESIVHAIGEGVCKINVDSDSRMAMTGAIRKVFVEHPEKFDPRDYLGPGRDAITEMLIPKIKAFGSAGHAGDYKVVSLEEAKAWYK
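Giardia FBPA (40 nM reagent) was preincubated 10 min at RT with compound (up to 57.5 uM final), then substrate plus GAPDH/TPI/NAD/arsenate coupling system with diaphorase/resazurin was added; resorufin fluorescence (525/598 nm) was read after 20 min.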
HCMV inh: blocks human cytomegalovirus replication; HFF cells, HCMV-luciferase reporter, 72 h; active compounds read low; activity change, negative = inhibition, % at 57.5 µM; hit rate 4.5% among 410,000; in the data active = activity change below about -60%; inconclusive = no clear call, values can overlap the other calls; inactive = above about -39%
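Human foreskin fibroblasts infected with luciferase-reporter HCMV at MOI 1 PFU/cell, compounds at two doses. Luciferase measured 72 h post infection; normalized to buffer-only basal and Salinomycin (10uM) controls.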
MARV entry inh: blocks Marburg virus binding to or entry into cells | Marburg virus pseudotyped entry inhibition, cell reporter | hit rate 1.8% among 300,000 | Potency, µM (series often up to 37.8 µM), usual class: inhibitors; calls by dose curve; tested in HEK293 cells
Lassa entry inh: inhibitors of Lassa virus binding or cell entry; Lassa virus pseudotype entry inhibition, cell reporter; Potency, µM (titrated, usually from 37.9 µM), actives largely listed as inhibitors; hit rate 1.2% among 300,000; AID 540256; calls by dose curve; tested in HEK293 cells; note: nearly all actives have a fitted effect of over 50% in size
HCV inhibitor: HCV inhibition | Huh7.5.1 HCVcc-Cre infection, luciferase reporter, 44 h | Potency, µM (highest dose often 41.8 µM), usual class: inhibitors | hit rate 3.4% among 340,000 | AID 651820
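HCVcc-Cre virus at an moi near 0.5 was added right after compound to cells cultured 4 h from seeding (1,000 cells/well). Luciferase activity was determined 44 h later, 15 min after substrate addition at RT.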
FMDV antiviral: antivirals against foot and mouth disease virus; FMDV antiviral cell-based qHTS; Potency, µM (top dose mostly 57.9 µM), most hits filed as inhibitors; hit rate 1.2% among 410,000; AID 1159524; calls by dose curve; tested in HEK293T cells; note: read-out not given here; nearly all actives have a fitted effect of over 45% in size
Hits are given with their value; . = inactive; ? = inconclusive; / = not tested or not shown; + = active, no number; [ ] = another dose, or the depositor's remark. Unless noted, calls come from the whole dose curve; as a rule, active = well fitted curve in the direction sought with a large enough effect; inconclusive = small, poorly fitted or top-dose-only effect, or another doubt; inactive = no such curve, though single readings can be large; an effect the other way counts as inactive or inconclusive.

SMILES	Giardia FBPA inh	HCMV inh	MARV entry inh	Lassa entry inh	HCV inhibitor	FMDV antiviral
CCOC(=O)C1CCN(C(=O)c2cnn(-c3ccc(F)cc3)c2-n2cccc2)CC1	/	.	/	.	/	.
C=CCn1c(SCC(=O)Nc2ccc(Br)cc2)nc(O)cc1=O	/	-100.1	/	/	/	.
CC(C)(C)OC(=O)N[C@@H](Cc1c[nH]c2ccccc12)C(=O)O	.	/	/	/	/	/
CCC[C@H]1[C@H](NCc2ccccc2)CC[C@@]23CCCN2C(=O)CCC[C@@H]13	/	.	/	/	/	/
O=C(O)[C@H]1C[C@@H](CP(=O)(O)O)CCN1	.	/	/	/	/	/
Cc1sc(NC(=O)c2ccccc2)c(C(c2ccc(Cl)cc2)N2CCN(CCO)CC2)c1C (centres undefined)	.	.	?	?	?	.
Nc1nc(-c2ccccc2)c(N=Nc2cccc3ccccc23)s1	.	.	?	.	?	?
Cc1ccc(C2=NN(C(=O)CCCC(=O)O)C(c3ccco3)C2)cc1 (centres undefined)	.	?	.	/	.	.
CN1CCN(c2ccccc2NC(=O)c2ccc(-c3ccc(Cl)c(Cl)c3)o2)CC1	/	.	?	?	.	.
CC(=O)Nc1ccc(S(=O)(=O)NCCSCc2ccc(Cl)cc2Cl)cc1	.	-67.3	?	?	?	.
CCO[C@H]1OC(C(=O)N2CCN(Cc3ccccc3)CC2)=C[C@@H](c2ccc(C(F)(F)F)cc2)[C@@H]1CCCO	.	-86	/	/	?	.
O=C(N/N=C/c1ccc2c(c1)OCO2)c1ccc(COc2cccc3cccnc23)cc1	.	.	/	/	13µM	.
O=C(NCc1cccs1)c1ccc(Cn2c(SCc3cccc(F)c3)nc3cccnc32)cc1	/	-70	/	?	/	.
Cc1ccc2[nH]c3c(N4CCc5ccccc5C4)ncnc3c2c1	.	-67	6.3µM	?	3.5µM	?
Cc1cc(C)c(NC(=O)C2CCN(c3nc4ccccc4[nH]3)CC2)c(C)c1	/	+	/	.	/	.
O=NNc1nc2ccccc2n1Cc1ccccc1	?	-80	/	/	?	.
CCOc1ccccc1CNC(=O)CCc1c(C)nn(-c2ccc(N3CCCCC3)nn2)c1C	/	?	/	.	/	.
COc1ccc(Cn2c(C(=O)O)c(CNCc3ccc(OC)cc3OC)c3ccc(C)cc32)cc1	/	?	/	.	/	?
COc1ccc([C@]23Cc4cc(OC)c(OC)cc4C(O2)c2c(cc(C)n(Cc4ccccc4)c2=O)O3)cc1	.[12.9 µM]	/	?	/	/	/
CC(=O)Nc1ccc(N2CCC(C)CC2)c([N+](=O)[O-])c1	.	?	.	.	.	.
CCN(CC)C(=O)c1ncn(C)c1C(=O)N(CC)CC	/	-66	/	/	.	.
COc1cc2c(cc1OC)C(c1cc(Br)ccc1F)N(C(=O)CCl)CC2 (centres undefined)	.	-92.8	.	/	?	28.2µM
N#C/C(=C/c1cccs1)c1ccccn1	.	.	/	/	?	.
CC(C)(C)c1ccc(/C=N/Nc2cccc(C(=O)O)c2)cc1	.	.	/	/	.	44.7µM
Cc1ccc(CSc2nnc(SCC(=O)N/N=C/c3c(C)nn(-c4ccccc4)c3C)s2)cc1	.	.	?	8.2µM	?	.
SMILES	Giardia FBPA inh	HCMV inh	MARV entry inh	Lassa entry inh	HCV inhibitor	FMDV antiviral
COc1ccc(Cl)cc1NC(=O)CSc1nc(=O)n(Cc2ccco2)c2c1CCC2	/	.	/	.	/	.
CCNC(=S)NNC(=O)c1ccc(S(=O)(=O)NCc2ccco2)cc1	/	-100.1	?	.	.	.
COc1cc2c(cc1OC)C(c1ccc(N)cc1)=NNC(=O)C2	.	/	/	/	/	.
Cc1cc(Nc2ccccc2)n(-c2nc3ccccc3[nH]2)n1	?	-86	?	?	5µM	.
Cc1cccc(Nc2nc(C)nc3c2oc2ccccc23)c1	.	.	/	/	13µM	.
CN(C)c1ccc(C=Nc2ccccc2C(N)=O)cc1	.	.	14.6µM	?	.	.
CC(=O)C[C@H](O)CC(=O)[C@H]1OC(=O)CCCCCc2ccccc21	/	.	/	/	.	.
Cc1cccc(Nc2nnc(SCC(=O)NC3CCCc4ccccc43)s2)c1C (centres undefined)	.	.	?	?	?	40µM
COc1ccc(Cl)cc1NC(=O)CSc1nnc(C)n2c1cc1occc12	/	.	/	.	/	.
CC[C@H](C)[C@H](NC(=O)[C@H](Cc1ccc(O)cc1)NC(=O)[C@H](Cc1cnc[nH]1)NC(=O)[C@H](CCCNC(=N)N)NC(=O)[C@H](CC(C)C)NC(=O)[C@H](C)NC(=O)[C@H](CO)NC(=O)[C@H](Cc1ccc(O)cc1)NC(=O)[C@H](Cc1ccc(O)cc1)NC(=O)[C@H](CCCNC(=N)N)NC(=O)[C@H](C)NC(=O)[C@H](CCSC)NC(=O)[C@H](CC(=O)O)NC(=O)[C@H](CCC(=O)O)NC(=O)[C@H](C)NC(=O)[C@@H]1CCCN1C(=O)[C@H](C)NC(=O)[C@H](CC(=O)O)NC(=O)[C@H](CCC(=O)O)NC(=O)CNC(=O)[C@@H]1CCCN1C(=O)[C@H](CC(N)=O)NC(=O)[C@H](CC(=O)O)NC(=O)[C@@H]1CCCN1C(=O)[C@H](CCCCN)NC(=O)[C@H](CO)NC(=O)[C@@H]1CCCN1C(=O)[C@@H](N)Cc1ccc(O)cc1)C(=O)N[C@@H](CC(N)=O)C(=O)N[C@@H](CC(C)C)C(=O)N[C@@H](CC(C)C)C(=O)N[C@H](C(=O)N[C@@H](CCCNC(=N)N)C(=O)N1CCC[C@H]1C(=O)N[C@@H](CCCNC(=N)N)C(=O)N[C@@H](Cc1ccc(O)cc1)C(N)=O)[C@@H](C)O	.	/	/	/	/	/
FC(F)(F)c1ccc(CN2C[C@@H]3C(c4ccccc4)C4(c5cccnc5)CC3(C4)[C@H]2c2ccccc2)cc1 (some centres undefined)	.	.	/	/	.	?
Cc1cc(OCCCCCNCCO)cc(C)c1Cl	.	?	?	.	13µM	.
Brc1ccc2[nH]c3c(N4CCc5ccccc5C4)ncnc3c2c1	.	/	?	.	3.5µM	.
CCO[C@H]1OC(C(=O)N2CCN(C)CC2)=C[C@@H](C)[C@@H]1CCCO	.	-97	/	/	.	.
Cc1nc2c3ccccc3n(CCN3CCCCC3)c2s1	.	/	.	/	.	/
CCNc1nc(Nc2ccc(C)c(Cl)c2)c2cnn(C)c2n1	.	.	/	/	14µM	?
Cc1cc2oc(C(=O)Nc3c(C(=O)Nc4ccccc4)oc4ccccc34)cc(=O)c2cc1C	/	.	.	?	/	.
CCC1CN(CCNC(=O)C2CCCCN2C)Cc2cc(OC)ccc2O1 (centres undefined)	/	/	/	/	/	.
ClCCN(CCCl)c1ccc(-n2cnc3c(Cl)ncnc32)cc1	/	.	?	?	12.6µM	?
Cc1ccc(-n2c(C)cc(/C=c3/sc4nc5ccccc5n4c3=O)c2C)cc1	.	/	0.28µM	?	.	1µM
Cc1ccc(NC(=O)c2ccc(C)cc2)cc1	/	.	/	/	.	.
Cc1ccc2c(c1)N(C(=O)CCC(=O)Nc1ccccc1Br)CC(C)O2 (centres undefined)	.	?	/	/	.	.
COc1ccc2c(c1)OC[C@H]1[C@H]2N2C(=O)CN(Cc3ccc(Cl)cc3)C(=O)[C@@]2(C)[C@H]1c1ccccc1	/	.	/	/	11µM	.
CCn1c(C)cs/c1=N\S(=O)(=O)c1ccccc1	/	.	/	/	.	.
O=C(NCc1ccccc1)c1ccc(N2CCC3(CC2)CC(c2ccc(Cl)cc2)=NO3)c([N+](=O)[O-])c1	.	?	/	/	4.5µM	?
SMILES	Giardia FBPA inh	HCMV inh	MARV entry inh	Lassa entry inh	HCV inhibitor	FMDV antiviral
COc1ccc(-c2nc3cnc(N4CCNCC4)nc3n(C3CC3)c2=O)cc1	.	/	/	/	/	.
Cc1ccc(-n2nc(-c3ccc(F)cc3)c3cnc4cc5c(cc4c32)OCO5)cc1C	/	.	.	.	/	.
CC(OC(=O)c1ccc(-c2ccc(O)cc2)cc1)C(=O)NC1CCCCC1C (centres undefined)	/	.	?	.	12.6µM	.
Cc1nnc(Nc2ccccn2)c2ccccc12	.	-60.2	.	.	.	.
O=[N+]([O-])c1cnccc1Nc1ccc(Cl)cc1	.	?	.	.	.	.
CCOC(=O)C(CCc1ccccc1)NC(C)C(=O)N1CCCC1C(=O)O (centres undefined)	.	/	/	/	/	.
Cc1cc(NC(=O)c2ccccc2F)n(-c2nc3ccccc3[nH]2)n1	.	.	.	.	?	.
COc1ccc(NC(=O)C(C)n2nc(-c3cc(C)ccc3C)c3c(c2=O)CCCC3)cc1 (centres undefined)	/	.	?	.	/	.
COc1ccc(-n2cnc(N)c2C(=O)c2cccc([N+](=O)[O-])c2)cc1	.	-67	?	.	.	.
C[C@@H]1CC[C@H]2C(=O)N(Cc3ccc(Cl)cc3)C[C@H](O)CN2[C@@H]1c1ccc(Br)cc1	/	/	.	/	/	/
